Reference: PubChem BioAssay (NCI)
This is part of a sample that, as a whole, favours compounds with a hit. Of some 83,000 tested, about 20% had one in any assay.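 In brief: 96-well plates, 48 h treatment, single concentration, percent growth endpoint.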 The source made the active and inactive calls. The calls were made as follows: active = growth percent below 10; inactive = the rest.

Columns and labels:
Assay in all cases: NCI-60 one-dose screen, 48 h (100 = growth as untreated, 0 = no growth, -100 = all killed)
[1] = tested on: SR leukemia; conditions: 10 µM unless noted
[2] = tested on: OVCAR-8 ovarian; conditions: 10 µM unless noted
[3] = tested on: OVCAR-5 ovarian; conditions: 10 µM unless noted
[4] = tested on: OVCAR-4 ovarian; conditions: 10 µM unless noted
[5] = tested on: SK-OV-3 ovarian; conditions: 10 µM unless noted
[6] = tested on: IGROV1 ovarian; conditions: 10 µM unless noted
[7] = tested on: OVCAR-3 ovarian; conditions: 10 µM unless noted
[8] = tested on: HS 578T breast; conditions: 10 µM
[9] = tested on: NCI/ADR-RES ovarian; conditions: 10 µM unless noted
[10] = tested on: T-47D breast; conditions: 10 µM unless noted
[11] = tested on: BT-549 breast; conditions: 10 µM unless noted
[12] = tested on: MDA-MB-435 melanoma; conditions: 10 µM unless noted
[13] = tested on: SW-620 colon; conditions: 10 µM unless noted
[14] = tested on: MCF7 breast; conditions: 10 µM unless noted
[15] = tested on: HCT-116 colon; conditions: 10 µM unless noted
[16] = tested on: HCC-2998 colon; conditions: 10 µM unless noted
[17] = tested on: KM12 colon; conditions: 10 µM unless noted
[18] = tested on: RPMI-8226 leukemia; conditions: 10 µM unless noted

Measured: growth

CC(=O)N[C@@H](CCC(N)=O)C(=O)O
inactive: [1] 104% | [2] 98.8% | [3] 111% | [4] 111% | [5] 96.7% | [6] 84.9% | [7] 102% | [8] 81.7% | [9] 98.9% | [10] 107% | [11] 118% | [12] 99.6% | [13] 94.1% | [14] 98.8% | [15] 96.3% | [16] 99.5% | [17] 103%

CC(C)NC(=O)OCC#CCOC(=O)NC(C)C
inactive: [1] 102% | [2] 115% | [3] 110% | [4] 121% | [5] 94.8% | [6] 90.6% | [7] 108% | [8] 115% | [9] 109% | [10] 99.2% | [11] 95.7% | [12] 110% | [13] 109% | [15] 95.4% | [17] 106%

COc1cc2nccc(Oc3ccc(NC(=O)C4(C(=O)Nc5ccc(F)cc5)CC4)cc3)c2cc1OC(=O)c1ccc(N)cc1
inactive: [2] 51.9% | [3] 31% | [4] 51.7% | [5] 69.6% | [6] 60.7% | [7] 47.5% | [9] 35.5% | [10] 19.5% | [11] 36.1% | [12] 33.2% | [13] 33.5% | [14] 23.8% | [15] 23.1% | [17] 12.3%
active: [1] 9.85% | [8] -16.9%

Oc1c(C(c2ccc(F)cc2)N2CCCCC2)ccc2cncnc12 (stereo not given)
active: [2] 8.68% | [4] 5.59% | [5] -14.9% | [6] 9.64% | [10] 5.62% | [14] 6.3%
inactive: [1] 15.7% | [3] 22.3% | [7] 11.1% | [8] 13% | [9] 20.3% | [11] 25.8% | [12] 14.1% | [13] 18.1% | [15] 11.1% | [16] 32.3% | [17] 16.2%

COc1ccc(/C(=C\c2cc(OC)c(OC)c(OC)c2)C(=O)Nc2nc3ccc(Cl)cc3s2)cc1
inactive: [1] 76.4% | [18] 80.8% | [3] 97.2% | [4] 104% | [5] 98.4% | [6] 106% | [8] 100% | [9] 92% | [10] 86.7% | [11] 98.3% | [12] 100% | [13] 105% | [14] 98.9% | [15] 86.8% | [16] 104% | [17] 94.2%

O=C1OCC2=C1C(c1cccc(Br)c1)c1cc3c(cc1N2CCO)OCCO3 (stereo not given)
active: [7] -61.5% | [8] 8.74% | [9] 8.43% | [12] -40.4% | [15] 6.29% | [17] -33.9%
inactive: [1] 29.8% | [18] 21.4% | [3] 39.5% | [4] 53.4% | [5] 32.3% | [6] 18.3% | [10] 76.9% | [11] 21.4% | [13] 21.3% | [14] 18.2%

COc1cc(/C=C2\C(=O)Nc3ccc(N(C)C)cc32)cc(OC)c1OC
active: [8] -18.2% | [9] 0.228% | [11] 6.82% | [12] -37.7% | [13] 8.08%
inactive: [1] 19.1% | [18] 14.3% | [3] 71.1% | [4] 42.1% | [5] 45.5% | [6] 16.6% | [10] 34.3% | [14] 12% | [16] 49.1%

COc1ccc(/C(=C\c2cc(OC)c(OC)c(OC)c2)C(=O)N2CCN(c3ccccc3)CC2)cc1O
inactive: [1] 87.7% | [18] 73.5% | [3] 101% | [4] 98.1% | [5] 111% | [6] 102% | [7] 111% | [8] 87.8% | [9] 93.9% | [11] 103% | [12] 98.1% | [13] 104% | [14] 92.5% | [15] 106% | [16] 98.1% | [17] 96.7%

CNCc1ccccc1CN(CC(=O)Nc1ccc2c(c1)CC1(C2)C(=O)Nc2ncccc21)C(=O)C(C)(C)C (stereo not given)
inactive: [1] 110% | [18] 106% | [3] 109% | [4] 104% | [5] 108% | [6] 92.4% | [7] 114% | [8] 95.9% | [9] 108% | [10] 94.1% | [11] 96.3% | [12] 95.7% | [13] 97.4% | [15] 105% | [16] 113% | [17] 107%

O=C(Nc1ccccc1)C(CCCCN1C(=O)c2ccccc2C1=O)N1C(=O)c2ccccc2C1=O (stereo not given)
inactive: [1] 92.7% | [18] 86.2% | [3] 103% | [4] 106% | [5] 107% | [6] 110% | [7] 107% | [8] 106% | [9] 98.6% | [10] 105% | [11] 104% | [12] 108% | [13] 102% | [14] 101% | [15] 107% | [17] 100%

C=C(C)C1CCC2(C(=O)O)CCC3(C)C(CCC4C5(C)CCC(O)C(C)(C)C5CCC43C)C12 (stereo not given)
active: [1] 9.38% | [18] 7.96% | [3] -87.3% | [4] -40.7% | [6] 7.47% | [7] -56.1% | [9] -54% | [10] -1.03% | [11] -57.5% | [14] 1.31% | [15] -88.5% | [17] -26.6%
inactive: [5] 28% | [12] 48.6% | [13] 19.6%

CC(C)CC(NC(=O)C(CCCN=C(N)N)NC(=O)OCc1ccccc1)C(=O)NC(CNC(=O)/C=C/c1ccccc1)C(C)C (stereo not given)
inactive: [1] 98.3% | [18] 96% | [3] 89.3% | [4] 95.8% | [5] 117% | [6] 88.3% | [7] 105% | [10] 96.2% | [12] 97.5% | [13] 105% | [14] 91% | [15] 102% | [16] 137% | [17] 105%

COc1ccc2[nH]cc(/C=C3\C(=O)Nc4ccccc43)c2c1
inactive: [18] 31.3% | [3] 52.9% | [4] 54.6% | [5] 38.9% | [7] 35.5% | [8] 33.2% | [9] 23.1% | [10] 36.6% | [11] 48.5% | [13] 11.4% | [14] 16.3% | [16] 36% | [17] 13.7%
active: [1] 2.21% | [6] -21.9% | [12] -41.6%

CCOC(=O)c1ccccc1SC(C[N+](=O)[O-])c1ccccc1 (stereo not given)
active: [12] -58.1% | [14] 1.05% | [15] 3.98% | [16] 8.62%
inactive: [1] 38.2% | [2] 85.8% | [3] 100% | [4] 89.1% | [5] 117% | [6] 72.1% | [7] 104% | [8] 104% | [9] 112% | [10] 60.6% | [11] 88.4% | [13] 55.8% | [17] 91.6%

COc1cc(C2CC(c3ccc(Cl)cc3)=NN2C=O)ccc1OS(=O)(=O)c1ccc(C)cc1 (stereo not given)
inactive: [1] 99.8% | [18] 82.4% | [3] 87.2% | [4] 112% | [5] 96.3% | [6] 94.4% | [7] 102% | [8] 86.8% | [10] 77% | [11] 83.2% | [12] 90.2% | [13] 87.2% | [14] 78.9% | [15] 81.1% | [17] 93.4%

CCCN(CCC)CC(O)COc1ccccc1C(=O)Nc1ccccc1 (stereo not given)
inactive: [1] 28.7% | [18] 71.4% | [3] 115% | [4] 85% | [5] 67.4% | [6] 113% | [7] 50.3% | [8] 80.9% | [11] 87.1% | [13] 36.9% | [14] 79.9% | [15] 50.6% | [16] 79.6% | [17] 48.3%
active: [12] -21.1%

C=CCn1c(C)nc2cc(Nc3nc(N4CCOCC4)nc4nc[nH]c34)ccc21
inactive: [1] 85.6% | [2] 87.3% | [3] 74.1% | [4] 88.4% | [5] 82.6% | [6] 72.9% | [7] 97.7% | [8] 57.3% | [9] 108% | [10] 75.4% | [11] 90.3% | [12] 100% | [13] 93.1% | [15] 91.4% | [16] 100% | [17] 101%

CN(C)CCOc1nc2c3cccnc3cc(-c3cccc(Cl)c3)c2c2ncccc12
inactive: [3] 45.5% | [4] 20.6% | [5] 45% | [6] 30.9% | [7] 17.8% | [8] 43.1% | [9] 18.7% | [10] 20.1% | [11] 57.9% | [17] 14.2%
active: [1] 0.455% | [18] -21.6% | [12] -59.6% | [13] -44.3% | [14] -50% | [15] -81.3% | [16] -79.2%

COc1cc(C)c2c(=O)c3c(oc2c1)C(=O)c1c(O)c(OC)cc(O)c1C3=O
active: [18] -8.23% | [3] -4.74% | [4] 1.77% | [5] 9.16% | [7] 5% | [9] 5.56% | [10] 0.298% | [14] 7.86% | [15] 7.58% | [16] 1.73%
inactive: [1] 15.7% | [8] 35% | [11] 11.7% | [12] 16.3% | [13] 16.9% | [17] 14.6%
